# Measured values from PubChem BioAssay AID1851 (National Center for Advancing Translational Sciences (NCATS), 2009).
# “And” between values parts separate entries of the source, which are not always exact repeats. Identical values can stand only once. Among all 16,000 compounds or so, about 5,800 (36%) were called active. Roughly 23% stayed inconclusive and do not appear here. The call rests on the fitted dose curve; in most records, active means well fitted curve in the direction sought with a large enough effect; inconclusive means small, poorly fitted or top-dose-only effect, or effect the other way; inactive means no such curve, though single readings can be large or run the other way. Some of the results follow. Where a structure was tested more than once in an assay, its records may differ in their call.
# Target: Cytochrome P450 2C19 (Homo sapiens) (UniProt P33261)
# Sequence (P33261 whole entry, looked up): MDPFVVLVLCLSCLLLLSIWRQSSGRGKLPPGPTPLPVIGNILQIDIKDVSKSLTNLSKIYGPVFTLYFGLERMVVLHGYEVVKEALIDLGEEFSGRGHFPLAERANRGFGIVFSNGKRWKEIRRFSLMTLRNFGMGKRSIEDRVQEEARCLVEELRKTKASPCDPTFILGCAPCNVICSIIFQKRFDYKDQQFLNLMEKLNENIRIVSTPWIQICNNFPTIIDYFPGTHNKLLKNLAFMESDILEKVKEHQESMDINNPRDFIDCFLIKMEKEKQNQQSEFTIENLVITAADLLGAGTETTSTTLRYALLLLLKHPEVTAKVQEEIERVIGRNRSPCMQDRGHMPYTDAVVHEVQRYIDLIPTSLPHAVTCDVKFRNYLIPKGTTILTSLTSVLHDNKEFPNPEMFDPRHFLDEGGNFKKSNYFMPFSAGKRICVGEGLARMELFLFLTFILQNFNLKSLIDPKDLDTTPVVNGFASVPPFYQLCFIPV
# Experiment: Cytochrome panel assay with activity outcomes
# Details: recombinant CYP, pro-luciferin dealkylation, luminescence, p450-cyp2c19; series mostly up to 57.1 µM; activity, negative = inhibition: at the top concentration
# On the % scale 0 is the no-effect control and ±100 the full control effect.
SMILES,"activity, negative = inhibition",AC50
C1CCc2c(nc3nnnn3c2NC2CCCC2)C1,-8.75% (inactive),–
CCOc1cc(C#N)c(NC(=O)c2cccnc2)cc1OCC,-11.4% (inactive),–
CCOc1ccc(N2C(=O)/C(=C/c3cccs3)N(CC(=O)OC)C2=S)cc1,-17.3% (inactive),–
O=C1c2cccnc2C(=O)N1Cc1ccc(F)cc1,–,8.91 µM (active)
Cc1nnc(-c2cccc(Br)c2)c2cn(-c3ccc(Br)cc3)nc12,–,5.01 µM (active)
CC(=O)OC[C@H]1O[C@@H](O/N=C(\C)CCN2CCCCc3nc(C)c(C)cc32)[C@H](OC(C)=O)[C@@H](OC(C)=O)[C@H]1OC(C)=O,-0.342% [at 11.4 µM] (inactive),–
COC(=O)c1[nH]c2cccc(OC)c2c1NC(=O)CN(C)CC1OCCO1,-23% (inactive),–
CCOC(=O)c1sc(C)c(C(=O)NCC(C)(C)CN(C)C)c1N,–,28.2 µM (active)
O=C1CCCc2ccccc2N1Cc1cccc(Cl)c1,–,0.501 µM (active)
O=c1cc(N2CCOCC2)oc2c(-c3ccccc3)cccc12,-23.1% (inactive),–
CN(C)Cc1cc(O)c(O)c(CN(C)C)c1,-24% [at 11.4 µM] (inactive),–
CCC(Sc1ncccc1C(=O)O)C(=O)N1CCOCC1 (stereo not drawn),-22.1% (inactive),–
O=S(=O)(c1ccc(Br)cc1)N1CCN(S(=O)(=O)c2ccc(Br)cc2)CC1,-4.78% [at 11.4 µM] (inactive),–
COc1ccc(NC(=O)N2CCC3(CC2)CCN(C(=O)c2cccc(F)c2)CC3)cc1,7.83% (inactive),–
Cc1nc(SCC(=O)Nc2ccc3c(c2)OCCO3)c2oc3ccccc3c2n1,–,0.562 µM (active)
CCOC(=O)c1cnn(-c2ccc(C(C)C)cc2)c1NC(=O)C1CCC1,–,10 µM (active)
Cc1c(-c2ccc(F)cc2)nc(N)c(C#N)c1-c1cccs1,–,4.47 µM (active)
CC(C)NCC[C@@H](O)c1cc2ccccc2o1,31.3% [at 11.4 µM] (inactive),–
COc1ccc(C(=O)Nc2ccc(C(=O)OCC(=O)c3ccccc3)cc2)cc1,-13.4% (inactive),–
Cc1noc(C)c1-c1nccc(N(C)Cc2ccco2)n1,–,1 µM (active)
Nc1ccc(S(=O)(=O)NCCS(=O)(=O)O)cc1,22.1% [at 11.4 µM] (inactive),–
COc1cc([C@H](O)CO)ccc1O,9.63% (inactive),–
CC(C)[C@H]1C(=O)C(C(N)=O)=C(O)[C@]2(O)C(=O)C3=C(O)c4c(O)ccc(N(C)C)c4C[C@H]3C[C@@H]12,4.29% (inactive),–
Cc1nnc(SCc2nc(N)nc(Nc3ccccc3)n2)s1,–,14.1 µM (active)

SMILES,"activity, negative = inhibition",AC50
CCN(CC)c1ccc(NC(=O)CN2CCN(c3ccccc3F)CC2)cc1,–,14.1 µM (active)
Cc1cc(CNC(=O)[C@H]2C[C@@H]2[C@H](NP(=O)(c2ccccc2)c2ccccc2)c2ccccc2)nn1C,-41.1% (inactive),–
O=C(O)CCSC1=NCCN1,42% [at 11.4 µM] (inactive),–
Cc1cc(=O)oc(C)c1C(=O)NCCCN1CCN(c2ccc(F)cc2)CC1,-1.77% (inactive),–
c1cncc(-c2nccc(NCc3cccs3)n2)c1,–,7.94 µM (active)
CNC(=S)N1N=C(c2ccc(OC)cc2)CC1c1ccc(N(C)C)cc1 (stereo not drawn),–,3.16 µM (active)
CC1CC2(CCCCC2)N2C(=O)C(=O)c3cccc1c32 (stereo not drawn),–,2.82 µM (active)
O=C(O)C1=CC(=C(c2ccc(O)c(C(=O)O)c2)c2ccc(O)c(C(=O)O)c2)C=CC1=O,–,25.1 µM (active)
COc1ccccc1CNC(=O)CCN1C(=O)COc2ccc(C)cc21,–,3.16 µM (active)
O=C(NCCNc1ccc([N+](=O)[O-])cc1)c1ccccc1Br,–,7.94 µM (active)
CCN(C(=O)Cn1c(=O)oc2ccccc21)c1cccc(C(F)(F)F)c1,–,3.55 µM (active)
CC(C)=NO[C@@H](C)CN1CCCCc2nc(C)c(C)cc21,-14.1% [at 11.4 µM] (inactive),–
Cc1ccc(SCC(=O)Nc2cccc(NC(=O)c3ccco3)c2)cc1,–,7.08 µM (active)
O=C(O)CS(=O)c1ccc2c3c(cccc13)C(=O)c1ccccc1-2 (stereo not drawn),-37% [at 11.4 µM] (inactive),–
NS(=O)(=O)c1cc2c(cc1C(F)(F)F)N[C@H](Cc1ccccc1)NS2(=O)=O,-20.3% [at 25.6 µM] (inactive),–
CCCCOc1ccc(/C=C/C(=O)NCCc2nc3ccccc3[nH]2)cc1,–,3.98 µM (active)
O=C(NCCc1c[nH]c2ccccc12)[C@@H]1C[C@H]1[C@@H](NP(=O)(c1ccccc1)c1ccccc1)c1ccccc1,–,6.31 µM (active)
COc1ccc(NCc2nnc(SCc3ccccc3)n2-c2ccc(OC)cc2)cc1,–,3.98 µM (active)
COc1ccccc1COC(=O)Nc1c(C)nn(C)c1Cl,–,3.55 µM (active)
COc1ccc(N2CCN(Cc3nc4c(c(=O)n(C)c(=O)n4C)n3CC(C)=O)CC2)cc1,8.13% (inactive),–
c1cnc(N2CCN(Cc3ccc4c(c3)OCO4)CC2)nc1,–,2 µM (active) and 631 nM (active) and inactive
O=C(O)[C@@H](O)[C@@H](O)[C@@H](O)[C@@H](O)c1nc2ccccc2s1,–,3.16 µM (active)
CC(C)NC(=O)N1CC2(CCN(C(=O)c3cc(C(F)(F)F)cc(C(F)(F)F)c3)CC2)C1,-25.6% (inactive),–
CCCCN(c1ccccc1)c1ncnc2c1cnn2C,-9.3% [at 11.4 µM] (inactive),–
